Experimental findings from PubChem BioAssay (NCI) are described below.

About 83,000 compounds went through this panel and 20% of them were active in at least one assay; those are over-represented in the sample as a whole.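 Negative percent growth values reflect cell death: -40 means 40% of the cells present at the start died, and -100 means all died.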 Values without a mark were called inactive. Active and inactive are the calls of the source. The calls were made as follows: active = growth percent below 10; inactive = the rest.

Among the test systems are DU-145 prostate; K-562 leukemia; MALME-3M melanoma; MDA-MB-231 breast; RXF 393 renal; SF-268 CNS; SF-295 CNS; UACC-257 melanoma; M14 melanoma; HCT-15 colon; HT29 colon; SNB-75 CNS; SNB-19 CNS; U251 CNS; PC-3 prostate; SK-MEL-5 melanoma; UACC-62 melanoma; LOX IMVI melanoma; SK-MEL-28 melanoma.
What all share (assay): NCI-60 one-dose screen, 48 h (100 = growth as untreated, 0 = no growth, -100 = all killed)
Common to all, as to conditions: 10 µM unless noted

As to `COc1ccccc1N1CCN(CCn2c(=O)c3c(c4ccccc4n3C)n(C)c2=O)CC1`, the growth with DU-145 prostate was 107%; with K-562 leukemia, 100%; in the assay on MALME-3M melanoma, 110%; in the assay on MDA-MB-231 breast, 90.4%; in the assay with RXF 393 renal, 101%; with SF-268 CNS, 96.2%. Further, the growth in the assay with SF-295 CNS was 97.8%; in the assay on UACC-257 melanoma, 90.6%; in the assay on M14 melanoma it was 98.8%; in the assay on HCT-15 colon, 101%; in the assay with HT29 colon it was 68.3%; with SNB-75 CNS, 107%. Besides, the growth in the assay on SNB-19 CNS was 95.2%; in the assay on U251 CNS, 84.2%; in the assay with PC-3 prostate, 84.4%; in the assay with SK-MEL-5 melanoma, 95.8%; with UACC-62 melanoma, 92.4%; with LOX IMVI melanoma, 96.3%. Also, the growth with SK-MEL-28 melanoma was 115%.
Regarding `COc1ccc(C2Nc3ccccc3-n3cccc32)cc1` (stereo unspecified), the growth in the assay with DU-145 prostate is 111%; in the assay with K-562 leukemia, 105%; with MALME-3M melanoma, 100%; in the assay with MDA-MB-231 breast, 78.7%; in the assay with RXF 393 renal it was 111%; with SF-268 CNS, 98.7%. The growth in the assay with SF-295 CNS was 92.4%; in the assay with UACC-257 melanoma it was 98.9%; in the assay with M14 melanoma, 99.3%; in the assay with HCT-15 colon, 92.9%; with HT29 colon, 108%; with SNB-75 CNS, 105%. In addition, the growth in the assay on SNB-19 CNS was 97.8%; with U251 CNS, 98%; with PC-3 prostate it was 71.7%; in the assay with SK-MEL-5 melanoma, 93.1%; with UACC-62 melanoma it was 81.9%; with LOX IMVI melanoma, 97.3%. Further, the growth in the assay with SK-MEL-28 melanoma was 106%.
As to `O=C(COCc1c(-c2ccccc2)no[n+]1[O-])Nc1ccc(C(=O)/C=C/c2ccc3c(c2)OCO3)cc1`, the growth in the assay on DU-145 prostate is 116%; in the assay with K-562 leukemia it was 92.4%; with MALME-3M melanoma it was 123%; with MDA-MB-231 breast, 101%; in the assay with RXF 393 renal, 95.9%; in the assay on SF-268 CNS, 97.9%. Besides, the growth in the assay with SF-295 CNS is 103%; with UACC-257 melanoma, 93.3%; in the assay with M14 melanoma it was 109%; in the assay on HCT-15 colon, 104%; in the assay on HT29 colon it was 132%; with SNB-75 CNS it was 120%. Further, the growth with SNB-19 CNS is 97.3%; with PC-3 prostate, 76.3%; with SK-MEL-5 melanoma, 94.4%; in the assay with UACC-62 melanoma, 97.5%; with LOX IMVI melanoma, 68.3%; with SK-MEL-28 melanoma, 112%.
Take `COc1ccc(C(=O)c2sc3nc(-c4ccccc4OC)ccc3c2N)cc1OC`: the growth was 70.1% in the assay with DU-145 prostate; 25.1% with K-562 leukemia; 90.6% with MALME-3M melanoma; 64% in the assay on MDA-MB-231 breast; 55.8% in the assay with RXF 393 renal; 64.7% in the assay on SF-268 CNS. The growth with SF-295 CNS was 47.9%; in the assay with UACC-257 melanoma, 86.6%; in the assay on M14 melanoma, 50%; with HCT-15 colon it was 58.5%; with HT29 colon it was 56.2%; with SNB-75 CNS, 73.2%. Moreover, the growth is 78.2% in the assay on SNB-19 CNS; 63.2% with U251 CNS; 30.9% in the assay on PC-3 prostate; 8.53% (active) in the assay with SK-MEL-5 melanoma; 67.8% with UACC-62 melanoma; 88.8% with SK-MEL-28 melanoma.
On to `COc1cc(C2CC(=O)Nc3c2cnn3Cc2ccco2)cc2c1OCCO2` (stereo unspecified), for which the growth in the assay with DU-145 prostate is 104%; in the assay with K-562 leukemia it was 29.6%; in the assay with MALME-3M melanoma, 102%; with MDA-MB-231 breast, 101%; with RXF 393 renal it was 62.4%; in the assay with SF-268 CNS it was 82.5%. Further, the growth with SF-295 CNS was 62%; in the assay with UACC-257 melanoma it was 82.2%; in the assay with M14 melanoma, 70.5%; with HCT-15 colon it was 64.9%; in the assay on HT29 colon it was 88.8%; in the assay on SNB-75 CNS it was 77.5%. Besides, the growth with SNB-19 CNS is 97.9%; with U251 CNS it was 84.6%; in the assay with PC-3 prostate it was 97.6%; in the assay with SK-MEL-5 melanoma, 75.5%; with UACC-62 melanoma, 75.8%; with SK-MEL-28 melanoma, 75.7%.
Turning to `Cc1nn(-c2nc3ccccc3[nH]2)c2c1C(c1ccc3c(c1)OCO3)CC(=O)N2` (stereo unspecified), the growth was 30.7% in the assay with DU-145 prostate; -14.8% (active) in the assay with K-562 leukemia; 27.7% in the assay on MALME-3M melanoma; 40.8% in the assay with MDA-MB-231 breast; 8.03% (active) with RXF 393 renal; 19.3% with SF-268 CNS. For the same molecule, the growth was -36.3% (active) with SF-295 CNS; 69.1% in the assay with UACC-257 melanoma; 42.5% in the assay with M14 melanoma; 47.6% with HCT-15 colon; 34.7% in the assay on HT29 colon; 39.8% in the assay with SNB-75 CNS. The growth in the assay on SNB-19 CNS was 49%; in the assay on U251 CNS, 30.5%; in the assay on PC-3 prostate it was 21.6%; in the assay with SK-MEL-5 melanoma, 12.4%; in the assay with UACC-62 melanoma, 27.3%; with SK-MEL-28 melanoma, 82.3%.
As to `Cc1nc2nc(N)nc(N)c2nc1C`, the growth is 110% in the assay with DU-145 prostate; 100% in the assay with K-562 leukemia; 99.9% with MALME-3M melanoma; 94% in the assay on MDA-MB-231 breast; 105% in the assay with RXF 393 renal; 98.5% with SF-268 CNS. The growth in the assay on SF-295 CNS is 90.5%; with UACC-257 melanoma it was 96.2%; in the assay on M14 melanoma, 90.9%; in the assay on HCT-15 colon, 98.6%; with HT29 colon, 102%; in the assay with SNB-75 CNS it was 93.2%. The growth is 95.1% in the assay on SNB-19 CNS; 99.5% in the assay on U251 CNS; 92.7% with PC-3 prostate; 101% in the assay on SK-MEL-5 melanoma; 91.1% with UACC-62 melanoma; 101% in the assay on LOX IMVI melanoma. Moreover, in the assay on SK-MEL-28 melanoma, the growth was 109%.
Regarding `CCOc1ccc(Nc2nc(-c3c(C)nc4ncccn34)cs2)cc1`, the growth with DU-145 prostate is 0.86% (active); in the assay with K-562 leukemia, 4.04% (active); in the assay on MALME-3M melanoma, 52.8%; with MDA-MB-231 breast it was -12.5% (active); in the assay on RXF 393 renal it was -1.2% (active); in the assay with SF-268 CNS, 28.4%. Further, the growth in the assay on SF-295 CNS was 17.1%; in the assay with UACC-257 melanoma it was 78.8%; with M14 melanoma, 21.1%; in the assay on HCT-15 colon it was 15.4%; with HT29 colon it was 4.76% (active); in the assay on SNB-75 CNS, 22.9%. The growth in the assay on SNB-19 CNS was 33.4%; in the assay with U251 CNS, 4.82% (active); with SK-MEL-5 melanoma, -11.6% (active); with UACC-62 melanoma it was 10.6%; with LOX IMVI melanoma, 23.1%; in the assay with SK-MEL-28 melanoma it was 39%.
`COc1ccc(N(Cc2cc(OC)c(OC)c(OC)c2)C2OC(=O)c3ccccc32)cc1` (stereo unspecified): the growth in the assay with DU-145 prostate was 25.5%; in the assay on K-562 leukemia, 17.7%; with MALME-3M melanoma, 31.3%; with MDA-MB-231 breast, 41.1%; with RXF 393 renal, -31.7% (active); with SF-268 CNS, 44%. Moreover, the growth is 16.3% in the assay with SF-295 CNS; 70.8% in the assay on UACC-257 melanoma; 25.7% with M14 melanoma; 36.1% in the assay with HCT-15 colon; 5.34% (active) in the assay on HT29 colon; -6.32% (active) in the assay on SNB-75 CNS. In addition, the growth in the assay on SNB-19 CNS was 53.3%; with U251 CNS, 19.4%; with PC-3 prostate, 25.2%; in the assay with SK-MEL-5 melanoma it was 18.2%; in the assay with UACC-62 melanoma it was 44.2%; in the assay with LOX IMVI melanoma, 46.2%. Further, the growth in the assay on SK-MEL-28 melanoma was 55.5%.
